Test results from the supplement of paper PMC12282887.
± gives the standard deviation of the averaged measurements.

Tests used:
Test in all cases: promoter activity interaction Z-score (Lux/OD deviation from empty-vector control); higher = stronger promoter induction by the compound
[1] = system: E. coli BW25113 acrABp lux reporter
Procedure, shortened: (§1)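 Wild-type E. coli BW25113 and three single-gene deletion strains, each carrying a low-copy luxCDABE promoter reporter, were grown at 37°C in 40 µl LB Lennox per well of a 384-well plate. Every compound was applied at four 1:2 dilutions in biological duplicates, and OD600 and luminescence were read every 30 min for 12 h. Integration covered 0–8 h for wild type and 1–9 h for deletion strains, and wells under 10% of the median growth value were removed. Scores are Z-transformed residuals of growth-normalised luminescence fitted against a control.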

[2] = system: E. coli BW25113 marRABp lux reporter
Procedure, shortened: as §1

[3] = system: E. coli BW25113 micFp lux reporter
Procedure, shortened: as §1

[4] = system: E. coli BW25113 ompFp lux reporter
Procedure, shortened: as §1

[5] = system: E. coli BW25113 robp lux reporter
Procedure, shortened: as §1

[6] = system: E. coli BW25113 soxSp lux reporter
Procedure, shortened: as §1

[7] = system: E. coli BW25113 tolCp lux reporter
Procedure, shortened: as §1

[8] = 23 µg/ml, genetic background: wild type
[9] = 23 µg/ml, genetic background: ΔmarA
[10] = 23 µg/ml, genetic background: Δrob
[11] = 23 µg/ml, genetic background: ΔsoxS
[12] = 46 µg/ml, genetic background: wild type
[13] = 46 µg/ml, genetic background: ΔmarA
[14] = 46 µg/ml, genetic background: Δrob
[15] = 46 µg/ml, genetic background: ΔsoxS
[16] = 92.1 µg/ml, genetic background: wild type
[17] = 92.1 µg/ml, genetic background: ΔmarA
[18] = 92.1 µg/ml, genetic background: Δrob
[19] = 92.1 µg/ml, genetic background: ΔsoxS
[20] = 184.2 µg/ml, genetic background: wild type
[21] = 184.2 µg/ml, genetic background: ΔmarA
[22] = 184.2 µg/ml, genetic background: Δrob
[23] = 184.2 µg/ml, genetic background: ΔsoxS

Structure (SMILES): COc1cc(/C=C/C(=O)CC(=O)/C=C/c2ccc(O)c(OC)c2)ccc1O [Curcumin]
- promoter activity interaction Z-score [1, 8]: -0.214 ± 0.21
- promoter activity interaction Z-score [1, 9]: 1.82 ± 1
- promoter activity interaction Z-score [1, 10]: 0.162 ± 0.49
- promoter activity interaction Z-score [1, 11]: 0.139 ± 0.18
- promoter activity interaction Z-score [1, 12]: 0.341 ± 0.83
- promoter activity interaction Z-score [1, 13]: 1.2 ± 0.066
- promoter activity interaction Z-score [1, 14]: 0.14 ± 0.34
- promoter activity interaction Z-score [1, 15]: 0.0402 ± 0.48
- promoter activity interaction Z-score [1, 16]: 0.529 ± 0.2
- promoter activity interaction Z-score [1, 17]: 1.08 ± 0.031
- promoter activity interaction Z-score [1, 18]: 0.869 ± 0.75
- promoter activity interaction Z-score [1, 19]: 0.0855 ± 0.34
- promoter activity interaction Z-score [1, 20]: 0.33 ± 0.052
- promoter activity interaction Z-score [1, 21]: 1.06 ± 1.1
- promoter activity interaction Z-score [1, 22]: 1.36 ± 1.6
- promoter activity interaction Z-score [1, 23]: 0.0296 ± 0.41
- promoter activity interaction Z-score [2, 8]: 0.0587 ± 1
- promoter activity interaction Z-score [2, 9]: 0.238 ± 0.1
- promoter activity interaction Z-score [2, 10]: 0.099 ± 0.28
- promoter activity interaction Z-score [2, 11]: 0.112 ± 0.41
- promoter activity interaction Z-score [2, 12]: -0.237 ± 0.12
- promoter activity interaction Z-score [2, 13]: 0.377 ± 0.29
- promoter activity interaction Z-score [2, 14]: -0.00179 ± 0.26
- promoter activity interaction Z-score [2, 15]: -0.0875 ± 0.19
- promoter activity interaction Z-score [2, 16]: 0.812 ± 0.01
- promoter activity interaction Z-score [2, 17]: 1.05 ± 0.41
- promoter activity interaction Z-score [2, 18]: 0.00921 ± 0.51
- promoter activity interaction Z-score [2, 19]: -0.225 ± 0.28
- promoter activity interaction Z-score [2, 20]: 0.402 ± 1
- promoter activity interaction Z-score [2, 21]: -0.341 ± 0.046
- promoter activity interaction Z-score [2, 22]: 0.198 ± 0.15
- promoter activity interaction Z-score [2, 23]: -0.312 ± 0.3
- promoter activity interaction Z-score [3, 8]: -0.542 ± 0.23
- promoter activity interaction Z-score [3, 9]: 0.217 ± 0.034
- promoter activity interaction Z-score [3, 10]: -0.24 ± 0.022
- promoter activity interaction Z-score [3, 11]: -0.0851 ± 0.53
- promoter activity interaction Z-score [3, 12]: -0.984 ± 0.24
- promoter activity interaction Z-score [3, 13]: 0.275 ± 0.043
- promoter activity interaction Z-score [3, 14]: -0.0884 ± 0.0078
- promoter activity interaction Z-score [3, 15]: 0.00161 ± 0.34
- promoter activity interaction Z-score [3, 16]: -0.158 ± 0.37
- promoter activity interaction Z-score [3, 17]: 0.257 ± 0.096
- promoter activity interaction Z-score [3, 18]: -0.122 ± 0.094
- promoter activity interaction Z-score [3, 19]: -0.241 ± 0.17
- promoter activity interaction Z-score [3, 20]: -0.608 ± 0.096
- promoter activity interaction Z-score [3, 21]: 0.122 ± 0.096
- promoter activity interaction Z-score [3, 22]: -0.251 ± 0.11
- promoter activity interaction Z-score [3, 23]: 0.0295 ± 0.21
- promoter activity interaction Z-score [4, 8]: -0.638 ± 0.26
- promoter activity interaction Z-score [4, 9]: 0.332 ± 0.5
- promoter activity interaction Z-score [4, 10]: 0.137 ± 1.3
- promoter activity interaction Z-score [4, 11]: -0.824 ± 0.29
- promoter activity interaction Z-score [4, 12]: -0.568 ± 0.12
- promoter activity interaction Z-score [4, 13]: 0.31 ± 0.57
- promoter activity interaction Z-score [4, 14]: 0.208 ± 0.91
- promoter activity interaction Z-score [4, 15]: -0.0625 ± 1.2
- promoter activity interaction Z-score [4, 16]: -0.201 ± 0.71
- promoter activity interaction Z-score [4, 17]: -0.362 ± 0.33
- promoter activity interaction Z-score [4, 18]: 0.836 ± 0.9
- promoter activity interaction Z-score [4, 19]: -0.27 ± 0.58
- promoter activity interaction Z-score [4, 20]: -0.368 ± 0.11
- promoter activity interaction Z-score [4, 21]: -0.675 ± 0.88
- promoter activity interaction Z-score [4, 22]: -0.647 ± 0.46
- promoter activity interaction Z-score [4, 23]: -0.351 ± 0.82
- promoter activity interaction Z-score [5, 8]: 0.788 ± 0.71
- promoter activity interaction Z-score [5, 9]: 1.07 ± 0.14
- promoter activity interaction Z-score [5, 10]: 0.0477 ± 0.46
- promoter activity interaction Z-score [5, 11]: 0.332 ± 0.6
- promoter activity interaction Z-score [5, 12]: 0.38 ± 0.33
- promoter activity interaction Z-score [5, 13]: 1.13 ± 0.87
- promoter activity interaction Z-score [5, 14]: 0.606 ± 0.79
- promoter activity interaction Z-score [5, 15]: 0.859 ± 0.5
- promoter activity interaction Z-score [5, 16]: 0.913 ± 0.078
- promoter activity interaction Z-score [5, 17]: 0.411 ± 0.0043
- promoter activity interaction Z-score [5, 18]: 0.829 ± 1.5
- promoter activity interaction Z-score [5, 19]: -0.797 ± 0.19
- promoter activity interaction Z-score [5, 20]: -0.161 ± 0.49
- promoter activity interaction Z-score [5, 21]: 0.0014 ± 0.21
- promoter activity interaction Z-score [5, 22]: 0.959 ± 1.3
- promoter activity interaction Z-score [5, 23]: 0.501 ± 0.48
- promoter activity interaction Z-score [6, 8]: -0.156 ± 0.019
- promoter activity interaction Z-score [6, 9]: 0.209 ± 0.098
- promoter activity interaction Z-score [6, 10]: -0.0921 ± 0.039
- promoter activity interaction Z-score [6, 11]: 0.264 ± 0.5
- promoter activity interaction Z-score [6, 12]: -0.559 ± 0.02
- promoter activity interaction Z-score [6, 13]: 0.12 ± 0.11
- promoter activity interaction Z-score [6, 14]: -0.0695 ± 0.0052
- promoter activity interaction Z-score [6, 15]: 0.244 ± 0.33
- promoter activity interaction Z-score [6, 16]: -0.204 ± 0.11
- promoter activity interaction Z-score [6, 17]: -0.148 ± 0.051
- promoter activity interaction Z-score [6, 18]: -0.206 ± 0.015
- promoter activity interaction Z-score [6, 19]: -0.186 ± 0.41
- promoter activity interaction Z-score [6, 20]: -0.42 ± 0.036
- promoter activity interaction Z-score [6, 21]: -0.399 ± 0.12
- promoter activity interaction Z-score [6, 22]: -0.341 ± 0.14
- promoter activity interaction Z-score [6, 23]: -0.153 ± 0.15
- promoter activity interaction Z-score [7, 8]: -0.731 ± 0.53
- promoter activity interaction Z-score [7, 9]: -0.0769 ± 0.49
- promoter activity interaction Z-score [7, 10]: -0.819 ± 0.47
- promoter activity interaction Z-score [7, 11]: 0.356 ± 0.35
- promoter activity interaction Z-score [7, 12]: -0.815 ± 0.45
- promoter activity interaction Z-score [7, 13]: 0.181 ± 0.66
- promoter activity interaction Z-score [7, 14]: -0.0696 ± 0.8
- promoter activity interaction Z-score [7, 15]: -0.467 ± 0.52
- promoter activity interaction Z-score [7, 16]: -0.469 ± 0.65
- promoter activity interaction Z-score [7, 17]: 0.826 ± 0.17
- promoter activity interaction Z-score [7, 18]: -0.739 ± 0.063
- promoter activity interaction Z-score [7, 19]: 0.259 ± 0.43
- promoter activity interaction Z-score [7, 20]: -0.549 ± 0.6
- promoter activity interaction Z-score [7, 21]: -0.037 ± 0.23
- promoter activity interaction Z-score [7, 22]: -0.376 ± 0.11
- promoter activity interaction Z-score [7, 23]: 0.000633 ± 0.47
